Measured values from PubChem BioAssay (NCI).
Compounds without any hit were thinned out: in the full panel of roughly 83,000, 20% have a hit.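 For each line, cells grew in 96-well plates with the test compound present at a single concentration for 48 hours.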 Calls of active or inactive are those of the source. How the source made its calls: active means growth percent below 10; inactive means the rest.

Experiments:
Assay in all cases: NCI-60 one-dose screen, 48 h (100 = growth as untreated, 0 = no growth, -100 = all killed)
OVCAR-8 ovarian = conditions: 10 µM unless noted
OVCAR-5 ovarian = conditions: 10 µM unless noted
OVCAR-4 ovarian = conditions: 10 µM unless noted
SK-OV-3 ovarian = conditions: 10 µM unless noted
OVCAR-3 ovarian = conditions: 10 µM unless noted
HS 578T breast = conditions: 10 µM
NCI/ADR-RES ovarian = conditions: 10 µM unless noted
T-47D breast = conditions: 10 µM unless noted
BT-549 breast = conditions: 10 µM unless noted
MDA-MB-435 melanoma = conditions: 10 µM unless noted
SW-620 colon = conditions: 10 µM unless noted
MCF7 breast = conditions: 10 µM unless noted
HCT-116 colon = conditions: 10 µM unless noted
HCC-2998 colon = conditions: 10 µM unless noted
KM12 colon = conditions: 10 µM unless noted
IGROV1 ovarian = conditions: 10 µM unless noted
RPMI-8226 leukemia = conditions: 10 µM unless noted

Measured: growth

CC(OC(=O)Nc1cccc(Cl)c1)C(=O)O (stereo not given)
inactive: OVCAR-8 ovarian 95.3% | OVCAR-5 ovarian 89.1% | OVCAR-4 ovarian 98.6% | SK-OV-3 ovarian 99.1% | OVCAR-3 ovarian 96.3% | HS 578T breast 96.4% | NCI/ADR-RES ovarian 96.8% | T-47D breast 93.2% | BT-549 breast 113% | MDA-MB-435 melanoma 82.8% | SW-620 colon 99.5% | MCF7 breast 99.7% | HCT-116 colon 97.2% | HCC-2998 colon 99.8% | KM12 colon 101%

COc1cccc(OCC(O)CN2CCN(c3ccccc3)CC2)c1 (stereo not given)
inactive: OVCAR-8 ovarian 103% | OVCAR-4 ovarian 97.4% | SK-OV-3 ovarian 106% | IGROV1 ovarian 107% | OVCAR-3 ovarian 112% | HS 578T breast 117% | NCI/ADR-RES ovarian 100% | T-47D breast 100% | MDA-MB-435 melanoma 121% | SW-620 colon 112% | MCF7 breast 108% | HCT-116 colon 112% | HCC-2998 colon 106% | KM12 colon 112%

O=C(NCCNC(=O)c1cc(S(=O)(=O)NCCc2ccccc2)c(O)c(O)c1O)c1cc(S(=O)(=O)NCCc2ccccc2)c(O)c(O)c1O
inactive: RPMI-8226 leukemia 79.5% | OVCAR-8 ovarian 40.2% | OVCAR-4 ovarian 62.3% | SK-OV-3 ovarian 33.1% | OVCAR-3 ovarian 19.7% | HS 578T breast 52.2% | NCI/ADR-RES ovarian 76.1% | T-47D breast 84.1% | BT-549 breast 48.8% | MDA-MB-435 melanoma 35.2% | SW-620 colon 54.7% | MCF7 breast 34.9% | HCT-116 colon 33.5% | HCC-2998 colon 38.6% | KM12 colon 34.1%

CC(=O)[C@@]1(O)[C@H](C)C[C@H]2[C@@H]3C=C(C)C4=Cc5c(cnn5-c5ccccc5)C[C@]4(C)[C@H]3[C@@H](O)C[C@@]21C
active: IGROV1 ovarian -16.8% | HS 578T breast 5.32% | SW-620 colon -59.9% | KM12 colon -45%
inactive: OVCAR-8 ovarian 37.3% | OVCAR-5 ovarian 40.6% | OVCAR-4 ovarian 56.5% | T-47D breast 44.4% | MDA-MB-435 melanoma 37.7% | MCF7 breast 15.5% | HCC-2998 colon 19.8%

CO[C@@]12[C@@H]3NC3CN1C1=C(C(=O)C(N)=C(C)C1=O)[C@@H]2COC(N)=O (stereo not given in full)
active: SK-OV-3 ovarian 5.63% | MCF7 breast 6.55% | HCT-116 colon 6.78% | HCC-2998 colon -44.8%
inactive: OVCAR-8 ovarian 15.8% | OVCAR-5 ovarian 45.7% | IGROV1 ovarian 33.1% | HS 578T breast 70.9% | NCI/ADR-RES ovarian 51.4% | T-47D breast 40.8% | BT-549 breast 28.6% | MDA-MB-435 melanoma 34.9% | SW-620 colon 10.4%

O=C(C(=O)c1cccnc1)c1cccnc1
inactive: OVCAR-8 ovarian 82.6% | OVCAR-5 ovarian 100% | OVCAR-4 ovarian 101% | SK-OV-3 ovarian 136% | IGROV1 ovarian 31% | OVCAR-3 ovarian 87.7% | HS 578T breast 99% | NCI/ADR-RES ovarian 97.5% | T-47D breast 170% | MDA-MB-435 melanoma 119% | SW-620 colon 103% | MCF7 breast 97.5% | HCT-116 colon 99.8% | HCC-2998 colon 99.1% | KM12 colon 108%

Cc1ccc2nc(CN(CCN(Cc3nc4ccc(C)cc4[nH]3)Cc3nc4ccc(C)cc4[nH]3)Cc3nc4ccc(C)cc4[nH]3)[nH]c2c1
active: OVCAR-8 ovarian -71.8% | OVCAR-5 ovarian -67.8% | OVCAR-4 ovarian -99.2% | SK-OV-3 ovarian -94.6% | OVCAR-3 ovarian -94.4% | HS 578T breast -74.1% | NCI/ADR-RES ovarian -72.5% | T-47D breast -93% | BT-549 breast -98.2% | MDA-MB-435 melanoma -92.6% | SW-620 colon -85.9% | MCF7 breast -95% | HCT-116 colon -96.3% | HCC-2998 colon -65% | KM12 colon -95.9%

C1=C\CCCCN2CC[C@H]3[C@H](CCCC/C=C\CCCN4C[C@@H](CCCCC/1)C[C@@H]3C4)C2
active: IGROV1 ovarian -11.3% | HS 578T breast 9.63% | MDA-MB-435 melanoma -70.3%
inactive: OVCAR-8 ovarian 77.4% | OVCAR-5 ovarian 87.6% | OVCAR-4 ovarian 74.2% | SK-OV-3 ovarian 83.9% | OVCAR-3 ovarian 49.1% | NCI/ADR-RES ovarian 77.5% | T-47D breast 71.4% | BT-549 breast 89.5% | SW-620 colon 79.8% | MCF7 breast 22.7% | HCT-116 colon 43.6% | HCC-2998 colon 22.1% | KM12 colon 58.1%

c1ccc2c(c1)cnc1ccccc12
inactive: OVCAR-8 ovarian 97.5% | OVCAR-5 ovarian 92.2% | SK-OV-3 ovarian 96.1% | IGROV1 ovarian 121% | HS 578T breast 100% | NCI/ADR-RES ovarian 101% | T-47D breast 96.8% | BT-549 breast 106% | MDA-MB-435 melanoma 102% | SW-620 colon 98.5% | MCF7 breast 94.3% | HCT-116 colon 100% | HCC-2998 colon 101% | KM12 colon 102%

COc1cc(/C=C/c2ccc3c(Br)cc(Br)c(O)c3n2)ccc1O
inactive: OVCAR-8 ovarian 17.5% | OVCAR-4 ovarian 17.4% | SK-OV-3 ovarian 58.2% | MDA-MB-435 melanoma 32% | SW-620 colon 18.3% | MCF7 breast 10.2% | HCC-2998 colon 35% | KM12 colon 20.8%
active: IGROV1 ovarian -44.8% | OVCAR-3 ovarian 1.97% | HS 578T breast 3.67% | NCI/ADR-RES ovarian 6.88% | T-47D breast 4.66% | HCT-116 colon 1.68%

Clc1ccc2c(c1)-n1cccc1C(c1ccc3ccccc3c1)=NC2
inactive: OVCAR-8 ovarian 102% | OVCAR-5 ovarian 98.4% | OVCAR-4 ovarian 84.2% | SK-OV-3 ovarian 94.5% | IGROV1 ovarian 61.4% | OVCAR-3 ovarian 86.1% | HS 578T breast 110% | NCI/ADR-RES ovarian 77.8% | T-47D breast 76.5% | MDA-MB-435 melanoma 50.4% | SW-620 colon 88% | MCF7 breast 84.4% | HCT-116 colon 66.4% | HCC-2998 colon 87.9% | KM12 colon 71.8%

N#Cc1c(NN)n(C2OC(CO)C(O)C2O)c2ncnc(N)c12 (stereo not given)
inactive: OVCAR-5 ovarian 17% | OVCAR-4 ovarian 14%
active: OVCAR-8 ovarian 0.0898% | IGROV1 ovarian -65.7% | HS 578T breast 9.12% | T-47D breast -14.9% | MDA-MB-435 melanoma -15.5% | SW-620 colon -15.6% | MCF7 breast -11.2% | HCT-116 colon 2.09% | HCC-2998 colon -9.45% | KM12 colon 1.94%

Nc1cc2nc3ccccc3oc-2cc1=O
inactive: OVCAR-8 ovarian 58.4% | OVCAR-5 ovarian 81.6% | OVCAR-4 ovarian 69.6% | SK-OV-3 ovarian 92.4% | OVCAR-3 ovarian 10.1% | NCI/ADR-RES ovarian 60.6% | T-47D breast 69.9% | SW-620 colon 11.6% | HCT-116 colon 45.1% | HCC-2998 colon 79.4% | KM12 colon 32.4%
active: HS 578T breast -38.3% | BT-549 breast -47.1% | MDA-MB-435 melanoma -88% | MCF7 breast 9.47%

CC(=O)OC1Oc2ccccc2-c2oc3nc(=N)n(C)c-3cc21 (stereo not given)
inactive: OVCAR-8 ovarian 98.6% | OVCAR-5 ovarian 107% | OVCAR-4 ovarian 104% | SK-OV-3 ovarian 104% | IGROV1 ovarian 102% | HS 578T breast 143% | NCI/ADR-RES ovarian 96% | T-47D breast 93.6% | BT-549 breast 128% | MDA-MB-435 melanoma 122% | SW-620 colon 104% | MCF7 breast 98.6% | HCT-116 colon 100% | HCC-2998 colon 102% | KM12 colon 209%

O=[N+]([O-])c1cc(F)c2cccnc2c1O
inactive: OVCAR-8 ovarian 88.8% | OVCAR-5 ovarian 105% | OVCAR-4 ovarian 102% | SK-OV-3 ovarian 97.4% | OVCAR-3 ovarian 111% | HS 578T breast 105% | NCI/ADR-RES ovarian 92.9% | T-47D breast 99.5% | MDA-MB-435 melanoma 102% | SW-620 colon 87.4% | MCF7 breast 94.7% | HCT-116 colon 95.8% | HCC-2998 colon 96.2% | KM12 colon 111%
active: IGROV1 ovarian 3.74%

CCCCCCCCCCCCCCCC1=NCC[N+]1(CCO)CCO
active: IGROV1 ovarian -16%
inactive: OVCAR-8 ovarian 37% | OVCAR-5 ovarian 43.1% | OVCAR-4 ovarian 61.4% | SK-OV-3 ovarian 95.1% | OVCAR-3 ovarian 86.6% | HS 578T breast 75.2% | NCI/ADR-RES ovarian 71.1% | T-47D breast 78.8% | BT-549 breast 79.6% | MDA-MB-435 melanoma 30.7% | SW-620 colon 57.6% | MCF7 breast 50.5% | HCT-116 colon 12.1% | HCC-2998 colon 82.5%

COc1cc(/C=C2\C(=O)Nc3ccc(N(C)C)cc32)cc(OC)c1OC
active: HS 578T breast -18.2% | NCI/ADR-RES ovarian 0.228% | BT-549 breast 6.82% | MDA-MB-435 melanoma -37.7% | SW-620 colon 8.08%
inactive: RPMI-8226 leukemia 14.3% | OVCAR-5 ovarian 71.1% | OVCAR-4 ovarian 42.1% | SK-OV-3 ovarian 45.5% | IGROV1 ovarian 16.6% | T-47D breast 34.3% | MCF7 breast 12% | HCT-116 colon 13.7% | HCC-2998 colon 49.1%

O=C(Nc1ccc(Oc2ccc(NC(=O)Nc3ccccc3Cl)cc2)cc1)Nc1ccccc1Cl
inactive: OVCAR-8 ovarian 56.1% | OVCAR-4 ovarian 29.7% | SK-OV-3 ovarian 76.5% | HS 578T breast 34.5% | NCI/ADR-RES ovarian 70.3% | T-47D breast 45.3% | MDA-MB-435 melanoma 48.8% | SW-620 colon 51.7% | MCF7 breast 44.1% | HCT-116 colon 29.2% | HCC-2998 colon 80.4% | KM12 colon 40.8%
active: OVCAR-3 ovarian -38.3%

Cc1cc(O)ccc1C1=NN(c2ccc(S(N)(=O)=O)cc2)C(=O)CC1
inactive: OVCAR-8 ovarian 50.1% | OVCAR-5 ovarian 93% | OVCAR-4 ovarian 59.2% | SK-OV-3 ovarian 64.9% | HS 578T breast 18.8% | NCI/ADR-RES ovarian 22.4% | T-47D breast 45.8% | SW-620 colon 16.2% | MCF7 breast 27.7% | HCT-116 colon 23.3% | HCC-2998 colon 64% | KM12 colon 22.7%
active: IGROV1 ovarian -9.76% | MDA-MB-435 melanoma -21.1%

CCOC(=O)C(=CNc1ccccc1Cl)C(=O)OCC
inactive: OVCAR-8 ovarian 91.4% | OVCAR-5 ovarian 100% | OVCAR-4 ovarian 91.7% | SK-OV-3 ovarian 113% | IGROV1 ovarian 91.1% | HS 578T breast 129% | NCI/ADR-RES ovarian 91.4% | T-47D breast 95% | BT-549 breast 106% | MDA-MB-435 melanoma 76.9% | SW-620 colon 98.4% | MCF7 breast 93.8% | HCT-116 colon 97.9% | HCC-2998 colon 102% | KM12 colon 105%
